Values joined by “and” are separate entries in the source; they are usually repeats but may differ in a detail not shown here. Equal entries are not always repeated. Values without a mark were called inactive. Active and inactive are the calls of the source. How the calls were made is not given here. Non-standard residues stand in square brackets, D forms with d. Residues, ends and D or L forms follow the SMILES beside them. Orn = NCCC[CH](N)C(=O)O

The test system of this assay is Aerobactin synthetase IucA (Klebsiella pneumoniae hvKP1). Description: Biochemical IucA enzyme inhibition primary screen of the Spectrum library (AID 1346200).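 Further: 100% = wells without compound and 0% = wells lacking enzyme.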 The following applies: malachite green pyrophosphate, A620, at 8 µM, active compounds read low.
For the compound `C=C1C(=O)O[C@@H]2C[C@@]3(C)CCC[C@H](C)C3=C[C@H]12`, the activity remaining was 97.8%.

Regarding `C[C@]12CCC3c4ccc(O)cc4CCC3C1CC[C@@H]2OC(=O)CCC1CCCC1` (stereo not given in full), the activity remaining is 124%. For `CC1(C)CC[C@]2(C)CC[C@]3(C)C(=CCC4[C@@]5(C)CC[C@H](O)C(C)(C)C5CC[C@]43C)C2C1` (stereo not given in full), the activity remaining was 121%. Take `CCC(C)(C)C(=O)O[C@H]1C[C@@H](C)C=C2C=C[C@H](C)[C@H](CC[C@@H]3C[C@@H](O)CC(=O)O3)[C@H]21`: the activity remaining was 106%. With `Nc1ccn(C2O[C@H](CO)[C@@H](O)[C@@H]2O)c(=O)n1` (stereo not given in full), the activity remaining was 93.2%. Next, `CC(C)(N=NC(C)(C)C(=N)N)C(=N)N`: 105%; `CC(=O)OC(C)(C)[C@@H]1Cc2cc3ccc(=O)oc3cc2O1`: 95.5%. Regarding `CC(C(=O)O)c1ccc(C(=O)c2cccs2)cc1` (stereo not given), the activity remaining was 104%. As for `O=C(O)c1c2ccccc2cc2ccccc12`, the activity remaining was 116%. Turning to `O=C1C=CC(=O)c2c(O)c(Cl)c(Cl)c(O)c21`, the activity remaining was 109%.

As for `OC[C@@H](O)[C@@H](O[C@@H]1O[C@H](CO)[C@@H](O)[C@H](O)[C@H]1O)[C@H](O)[C@@H](O)CO`, the activity remaining is 96.4%.

As for `Cc1[nH]ccc2c1[nH]c1cc(=O)ccc12`, the activity remaining is 118%. Next, `O=c1oc2ccccc2cc1O`: 110%.

On to `CC(N)C12CC3CC(CC(C3)C1)C2` (stereo not given), for which the activity remaining is 115%. With `CCN(CC)C(=O)N1CCN(C)CC1`, the activity remaining is 118%. Consider `Cc1cc(C(C)(C)C)c(O)c(C(C)(C)C)c1`, for which the activity remaining is 110%. Turning to `CC(C)[N+]1(C)C2CC[C@@H]1CC(OC(=O)C(CO)c1ccccc1)C2` (stereo not given in full), the activity remaining is 109%. For `NS(=O)(=O)c1cc(C2(O)NC(=O)c3ccccc32)ccc1Cl` (stereo not given), the activity remaining was 117%.

Take `CCOC(=O)C1=C(O)C(=O)N(Cc2ccccc2)C1`: the activity remaining is 96.2%. Next, `CC(Cc1cccc(C(F)(F)F)c1)NCCOC(=O)c1ccccc1` (stereo not given): 98.2%. Next, `CC(O)(P(=O)(O)O)P(=O)(O)O`: 119%; `CC(=O)O[C@@H]1CC2C(C)(C)[C@H](O)C[C@H](O)[C@]2(C)C2CC[C@@]3(C)C(=CC(=O)O[C@H]3c3ccoc3)[C@@]21C` (stereo not given in full): 102%; `O=C(O)[C@@H](S)[C@@H](S)C(=O)O`: 49.3% (active). Next, `CC1C/C=C/C=C/C=C/C=C/C(O[C@@H]2O[C@H](C)[C@@H](O)[C@H](N)[C@@H]2O)CC2OC(O)(CC(O)CC3OC3/C=C/C(=O)O1)CC(O)C2C(=O)O` (stereo not given in full): 118%; `Nc1ccc(S(=O)(=O)Nc2ccc(Cl)nn2)cc1`: 112%; `CC1(C)O[C@@H]2CC3C4CCC5=CC(=O)C=C[C@]5(C)[C@@]4(F)[C@@H](O)C[C@]3(C)[C@]2(C(=O)CO)O1` (stereo not given in full): 116%.

`CCCc1cc(C(N)=S)ccn1`: the activity remaining was 110%. Next, `C/C=C/CC(C)C(O)C1C(=O)NC(CC)C(=O)N(C)CC(=O)N(C)C(CC(C)C)C(=O)NC(C(C)C)C(=O)N(C)C(CC(C)C)C(=O)NC(C)C(=O)NC(C)C(=O)N(C)C(CC(C)C)C(=O)N(C)C(CC(C)C)C(=O)N(C)C(C(C)C)C(=O)N1C` (stereo not given): 113%; `C[C@]12CCC3c4ccc(O)cc4CCC3C1CCC2=O` (stereo not given in full): 103%. Turning to `CC(C)CC1NC(=O)C(CCCN)NC(=O)C(C(C)C)NC(=O)C2CCCN2C(=O)C(Cc2ccccc2)NC(=O)C(CC(C)C)NC(=O)C(CCCN)NC(=O)C(C(C)C)NC(=O)C2CCCN2C(=O)C(Cc2ccccc2)NC1=O` (stereo not given) (cyclo(FPV[Orn]LFPV[Orn]L); configuration not given here), the activity remaining is 122%. Consider `O=C(O)C1=C[C@@H](O)[C@@H](O)[C@H](O)C1`, for which the activity remaining is 86.3%.

Turning to `C=CC1=C(C)/C(=C/c2[nH]c(Cc3[nH]c(/C=C4\NC(=O)C(C)=C4C=C)c(C)c3CCC(=O)O)c(CCC(=O)O)c2C)NC1=O`, the activity remaining was 112%.

`Nc1ccc(C(=O)Oc2ccccc2)c(O)c1`: the activity remaining was 114%. Next, `C[C@]12CCC3c4ccc(O)cc4CCC3C1CC[C@@H]2O` (stereo not given in full): 125%.

For the compound `CCCc1nc2c(C)cc(-c3nc4ccccc4n3C)cc2n1Cc1ccc(-c2ccccc2C(=O)O)cc1`, the activity remaining was 123%. Next, `COc1cc(-c2coc3cc(O[C@@H]4O[C@H](CO)[C@@H](O)[C@H](O)[C@H]4O)c(OC)c(O)c3c2=O)cc(O)c1OC`: 120%; `NCCOB(c1ccccc1)c1ccccc1`: 97.5% and 103%. Consider `OCC(O)C(O)C(O)C(O)C(O)CO` (stereo not given), for which the activity remaining was 93%. With `CCCCCC(=O)O[C@]1(C(C)=O)CCC2C3CCC4=CC(=O)CC[C@]4(C)C3CC[C@@]21C` (stereo not given in full), the activity remaining was 109%. For the compound `COc1ccc(-c2cc(=O)c3c(OC)c(OC)c(OC)c(OC)c3o2)cc1OC`, the activity remaining was 122%.

Values taken from PubChem BioAssay.
